The supplement of paper PMC10723795
± gives the standard deviation of the averaged measurements.

Legend:
DLD1 = assay: nucleolar normality score relative to DMSO (fraction of DMSO control); RPE1 is a non-cancer human cell line; higher = more normal nucleoli (less nucleolar stress)
Method: (§1)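 Selected screen hits were validated in hTERT lines (BJ5TA, CHON-002, RPE1) and cancer lines (DLD1, HCT116). Cells were immunostained for nucleolin and UBF and the nucleolar normality score was measured per field of view, with 4 fields per drug. Scores are normalized to each cell line's own DMSO control. Dose and time are not stated for this panel.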

HCT116 = assay: as above
Method: as §1

## CN1CC[C@H](c2c(O)cc(O)c3c(=O)cc(-c4ccccc4Cl)oc23)[C@H](O)C1 [Flavopiridol]
DLD1
  nucleolar normality score: 0.432 ± 0.076
HCT116
  nucleolar normality score: 0.452 ± 0.057

## CC(C)c1c2cc(-c3ccnc(NC4CCC(NC5CCOCC5)CC4)n3)ccc2nn1C (centres undefined)
DLD1
  nucleolar normality score: 0.509 ± 0.046
HCT116
  nucleolar normality score: 0.507 ± 0.016

## COc1cccc2c1C(=O)c1c(O)c3c(c(O)c1C2=O)C[C@@](O)(C(=O)CO)C[C@@H]3O[C@H]1C[C@H](N)[C@H](O)[C@H](C)O1 [Doxorubicin]
DLD1
  nucleolar normality score: 0.36 ± 0.056
HCT116
  nucleolar normality score: 0.253 ± 0.036

## Cc1cnc(CNC(=O)c2c(=O)c3ccc(N4CCCN(C)CC4)nc3n3c2sc2ccccc23)cn1
DLD1
  nucleolar normality score: 0.224 ± 0.045
HCT116
  nucleolar normality score: 0.404 ± 0.19

## Cc1nc(-c2cn3c(n2)-c2ccc(-c4cnn(C(C)(C)C(N)=O)c4)cc2OCC3)n(C(C)C)n1 [Taselisib]
DLD1
  nucleolar normality score: 0.485 ± 0.067
HCT116
  nucleolar normality score: 0.588 ± 0.052

## CC(C)C[C@H](NC(=O)[C@H](CCc1ccccc1)NC(=O)CN1CCOCC1)C(=O)N[C@@H](Cc1ccccc1)C(=O)N[C@@H](CC(C)C)C(=O)[C@@]1(C)CO1 [Carfilzomib]
DLD1
  nucleolar normality score: 0.436 ± 0.059
HCT116
  nucleolar normality score: 0.574 ± 0.063

## COC[C@H](NC(=O)c1cnc(C)s1)C(=O)N[C@@H](COC)C(=O)N[C@@H](Cc1ccccc1)C(=O)[C@@]1(C)CO1 [Oprozomib]
DLD1
  nucleolar normality score: 0.471 ± 0.054
HCT116
  nucleolar normality score: 0.658 ± 0.046

## CCc1cnn2c(NCc3ccc[n+]([O-])c3)cc(N3CCCC[C@H]3CCO)nc12 [Dinaciclib]
DLD1
  nucleolar normality score: 0.442 ± 0.09
HCT116
  nucleolar normality score: 0.428 ± 0.052

## C=CCNC1=C2C[C@@H](C)C[C@H](OC)[C@H](O)[C@@H](C)/C=C(\C)[C@H](OC(N)=O)[C@@H](OC)/C=C\C=C(/C)C(=O)NC(=CC1=O)C2=O
DLD1
  nucleolar normality score: 0.436 ± 0.052
HCT116
  nucleolar normality score: 0.462 ± 0.027

## CN(C)CCNC(=O)c1cccn2c(=O)c3cc4ccccc4cc3nc12
DLD1
  nucleolar normality score: 0.173 ± 0.037
HCT116
  nucleolar normality score: 0.202 ± 0.013

## CC(C)n1nc(-c2ccc3oc(N)nc3c2)c2c(N)ncnc21 [Sapanisertib]
DLD1
  nucleolar normality score: 0.398 ± 0.035
HCT116
  nucleolar normality score: 0.549 ± 0.021

## CC(C)c1cc(C(=O)N2Cc3ccc(CN4CCN(C)CC4)cc3C2)c(O)cc1O [Onalespib]
DLD1
  nucleolar normality score: 0.363 ± 0.023
HCT116
  nucleolar normality score: 0.434 ± 0.027
